Test results taken from PubChem BioAssay (Tox21).
Several values for one entry are separate records, joined by “and”; a condition that tells them apart may be missing. Equal entries are not always repeated. Inconclusive results are not listed. A structure can be active in one record and inactive in another. Activity calls are given as the source filed them. Unless noted, calls follow the shape of the dose curve; as a rule, active = well fitted curve in the direction sought with a large enough effect in the repeat runs; inconclusive = weak or mixed curves; inactive = no such curve, though single readings can be large; an effect the other way counts as inactive or inconclusive.

What was measured:
[1] = qHTS assay to identify small molecule antagonists of the thyroid receptor (TR) signaling pathway - cell viability counter screen (AID 743064); also: nearly all actives have a fitted effect of over 50% in size; also: potency is read from the fitted curve at half-maximal effect
Method in brief: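 In rat pituitary GH3.TRE-Luc reporter cells co-exposed to compound and 1 nM T3 for 23.5 h, cytotoxicity was assessed with CellTiter-Fluor in the same wells, read by fluorescence.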

[2] = qHTS assay to identify small molecule antagonists of the thyroid receptor (TR) signaling pathway (AID 743065); also: nearly all actives have a fitted effect of over 55% in size; also: potency is read from the fitted curve at half-maximal effect
Method in brief: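 GH3.TRE-Luc rat pituitary cells (two TREs driving luciferase) were dosed with compound, then stimulated with 1 nM T3 (final) for 23.5 h at 37 C. ONE-Glo luminescence was the read-out, with CellTiter-Fluor fluorescence as the cytotoxicity counter-screen.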

[3] = system: thyroid hormone receptor (rat, GH3 cells); assay: qHTS assay to identify small molecule agonists of the thyroid receptor (TR) signaling pathway (AID 743066; calls by dose curve)
[4] = qHTS assay to identify small molecule antagonists of the estrogen receptor alpha (ER-alpha) signaling pathway - cell viability counter screen (AID 743074; calls by dose curve;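 also: HEK293 cells carrying ER-alpha-UAS-bla reporter stimulated with 17beta-estradiol; nearly all actives have a fitted effect of over 45% in size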)
[5] = qHTS assay to identify small molecule antagonists of the estrogen receptor alpha (ER-alpha) signaling pathway using the BG1 cell line - cell viability counter screen (AID 743081);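 also: compound given together with 17beta-estradiol as the ER stimulus; nearly all actives have a fitted effect of over 45% in size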; also: potency is read from the fitted curve at half-maximal effect
Aromatase (Homo sapiens) = Aromatase (Homo sapiens) (UniProt P11511); assay: qHTS assay to identify aromatase inhibitors (AID 743083); also: nearly all actives have a fitted effect of over 55% in size; also: potency is read from the fitted curve at half-maximal effect
[6] = qHTS assay to identify aromatase inhibitors - cell viability counter screen (AID 743084);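 also: cells stimulated with testosterone during compound exposure; nearly all actives have a fitted effect of over 55% in size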; also: potency is read from the fitted curve at half-maximal effect
[7] = qHTS assay to identify small molecule that activate the aryl hydrocarbon receptor (AhR) signaling pathway - cell viability counter screen (AID 743086);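 also: HepG2 liver cells carrying the AhR DRE luciferase reporter; series mostly up to about 70 µM; nearly all actives have a fitted effect of over 45% in size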
Method in brief: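 HepG2-AhR-luc (HG2L7.5c1) cells, 4000/well, treated 24 h at 37 C with compound; viability measured as CellTiter-Fluor fluorescence after 30 min in the same wells as the luciferase read.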

[8] = target: Peroxisome proliferator-activated receptor gamma (Homo sapiens) (UniProt P37231); assay: qHTS assay to identify small molecule agonists of the peroxisome proliferator-activated receptor gamma (PPARg) signaling pathway (AID 743094; active = well fitted activation curve with a large enough effect in the signal ratio in the repeat runs, not every such curve was filed as active; the % refers to the signal ratio)
Method in brief: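 Beta-lactamase FRET fluorescence was the read-out after a 1 h room-temperature substrate step, following 17 h compound treatment at 37C of HEK293H cells expressing a UAS-driven bla reporter responsive to PPARg.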

[9] = target: Peroxisome proliferator-activated receptor gamma (Homo sapiens) (UniProt P37231); assay: qHTS assay to identify small molecule antagonists of the peroxisome proliferator-activated receptor gamma (PPARg) signaling pathway (AID 743191; calls by dose curve; also: series mostly up to about 63 µM; nearly all actives have a fitted effect of over 30% in size)
Method in brief: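 GeneBLAzer PPARg UAS-bla HEK293H cells, 5 h post-plating, exposed to compounds 17 h at 37C. LiveBLAzer B/G FRET substrate added for 1 h at room temperature; beta-lactamase reporter read by fluorescence intensity.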

[10] = qHTS assay to identify small molecule antagonists of the peroxisome proliferator-activated receptor gamma (PPARg) signaling pathway - cell viability counter screen (AID 743194); also: nearly all actives have a fitted effect of over 55% in size; also: potency is read from the fitted curve at half-maximal effect
Method in brief: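 Cytotoxicity counter screen in PPARg-bla HEK293H cells, same wells as reporter assay. Compounds plus 50 nM rosiglitazone (final) for 17 h at 37 C, then viability read by CellTiter-Glo luminescence.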

[11] = qHTS assay for small molecule agonists of the antioxidant response element (ARE) signaling pathway (AID 743202; active = well fitted activation curve with a large enough effect in the signal ratio in the repeat runs, not every such curve was filed as active; the % refers to the signal ratio; also: potency is read from the fitted curve at half-maximal effect)
Method in brief: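 ARE-bla HepG2 cells (beta-lactamase reporter under the antioxidant response element), plated 5 hours, then exposed to compounds 16 hours at 37 C. LiveBLAzer B/G FRET substrate added for 2 hours at room temperature; fluorescence intensity read.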

[12] = qHTS assay for small molecule agonists of the antioxidant response element (ARE) signaling pathway - cell viability counter screen (AID 743203; calls by dose curve; also: nearly all actives have a fitted effect of over 55% in size; also: potency is read from the fitted curve at half-maximal effect)
Method in brief: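 HepG2 cells carrying ARE-driven beta-lactamase; 2,000 cells/well; 5 hrs plating; compound pinned from DMSO; 16 hrs 37C/5% CO2; CellTiter-Glo added; 30 min RT; luminescence.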

[13] = qHTS assay for small molecule activators of the heat shock response signaling pathway - cell viability counter screen (AID 743209); also: nearly all actives have a fitted effect of over 50% in size
Method in brief: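 Luminescence from CellTiter-Glo, added after the beta-lactamase FRET read, gave the viability signal. Cells were HSE-bla HeLa treated with DMSO-dissolved compounds for 5 h at 37 C following overnight plating.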

[14] = qHTS assay for small molecule activators of the heat shock response signaling pathway (AID 743210; active = well fitted activation curve with a large enough effect in the signal ratio in the repeat runs, with a control signal flat, not every such curve was filed as active; the % refers to the signal ratio; also: series mostly up to about 63 µM)
Method in brief: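 HSE-bla HeLa cells (beta-lactamase reporter under heat shock response elements), plated overnight, then exposed to compounds 5 h at 37 C; LiveBLAzer B/G FRET substrate added, 2.5 h at room temperature, fluorescence intensity read.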

[15] = target: Estrogen receptor (Homo sapiens) (UniProt P03372); assay: qHTS assay to identify small molecule agonists of the estrogen receptor alpha (ER-alpha) signaling pathway using the BG1 cell line (AID 743079); also: nearly all actives have a fitted effect of over 20% in size; also: potency is read from the fitted curve at half-maximal effect
[16] = target: Aryl hydrocarbon receptor (Homo sapiens) (UniProt P35869); assay: qHTS assay to identify small molecule that activate the aryl hydrocarbon receptor (AhR) signaling pathway (AID 743085); also: nearly all actives have a fitted effect of over 15% in size; also: potency is read from the fitted curve at half-maximal effect;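 as to activation: HG2L7.5c1 human HepG2 liver cells with stably integrated DRE-driven firefly reporter; series mostly up to about 70 µM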
Method in brief: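 AhR agonist activity is inferred from enhanced light output of a DRE-controlled firefly luciferase reporter in HepG2 cells, measured with ONE-Glo following 24 h treatment at 37C.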

[17] = target: Estrogen receptor (Homo sapiens) (UniProt P03372); assay: qHTS assay to identify small molecule antagonists of the estrogen receptor alpha (ER-alpha) signaling pathway (AID 743069; active = well fitted curve in the direction sought with a large enough effect in the signal ratio in the repeat runs, not every such curve was filed as active; the % refers to the signal ratio)
Method in brief: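 HEK293 ER-alpha-UAS-bla GripTite cells, held overnight in 2% charcoal-stripped FBS, 5,000 cells/well, preincubated 4 h, then compound plus 17beta-estradiol for 18 h at 37C. Beta-lactamase read by LiveBLAzer B/G FRET substrate, 2 h at room temperature.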

[18] = target: Estrogen receptor (Homo sapiens) (UniProt P03372); assay: qHTS assay to identify small molecule agonists of the estrogen receptor alpha (ER-alpha) signaling pathway (AID 743075; calls by dose curve)
[19] = qHTS assay to identify small molecule antagonists of the estrogen receptor alpha (ER-alpha) signaling pathway using the BG1 cell line (AID 743080; calls by dose curve;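 also: BG1 cells stimulated with 17beta-estradiol alongside compound; series mostly up to about 70 µM; nearly all actives have a fitted effect of over 25% in size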)
Method in brief: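 BG1Luc4E2, endogenous ER-alpha, 4xERE-luc; 5 d charcoal-stripped FBS, phenol red free; 24 h plating; cpd + 17beta-estradiol 21.5 h, 37 C/5% CO2; CellTiter-Fluor viability 30 min, then ONE-Glo luciferase 30 min RT.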

Measured: Potency

Chain of Peroxisome proliferator-activated receptor gamma (Homo sapiens) (P37231 whole entry, looked up): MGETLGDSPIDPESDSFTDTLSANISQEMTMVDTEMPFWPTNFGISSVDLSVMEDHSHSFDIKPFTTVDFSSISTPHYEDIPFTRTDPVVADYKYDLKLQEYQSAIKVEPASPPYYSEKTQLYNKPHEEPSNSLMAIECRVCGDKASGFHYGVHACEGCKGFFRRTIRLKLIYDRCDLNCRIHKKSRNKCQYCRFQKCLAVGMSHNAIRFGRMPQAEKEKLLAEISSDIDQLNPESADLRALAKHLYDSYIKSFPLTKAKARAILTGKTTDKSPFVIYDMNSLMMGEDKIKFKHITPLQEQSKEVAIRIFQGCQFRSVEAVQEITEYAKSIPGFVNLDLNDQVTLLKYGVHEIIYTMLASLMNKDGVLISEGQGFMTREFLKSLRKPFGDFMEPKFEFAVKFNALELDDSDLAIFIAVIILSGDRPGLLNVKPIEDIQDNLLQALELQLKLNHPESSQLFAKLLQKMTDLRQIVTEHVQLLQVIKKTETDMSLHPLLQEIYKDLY
Chain of Aromatase (Homo sapiens) (P11511 whole entry, looked up): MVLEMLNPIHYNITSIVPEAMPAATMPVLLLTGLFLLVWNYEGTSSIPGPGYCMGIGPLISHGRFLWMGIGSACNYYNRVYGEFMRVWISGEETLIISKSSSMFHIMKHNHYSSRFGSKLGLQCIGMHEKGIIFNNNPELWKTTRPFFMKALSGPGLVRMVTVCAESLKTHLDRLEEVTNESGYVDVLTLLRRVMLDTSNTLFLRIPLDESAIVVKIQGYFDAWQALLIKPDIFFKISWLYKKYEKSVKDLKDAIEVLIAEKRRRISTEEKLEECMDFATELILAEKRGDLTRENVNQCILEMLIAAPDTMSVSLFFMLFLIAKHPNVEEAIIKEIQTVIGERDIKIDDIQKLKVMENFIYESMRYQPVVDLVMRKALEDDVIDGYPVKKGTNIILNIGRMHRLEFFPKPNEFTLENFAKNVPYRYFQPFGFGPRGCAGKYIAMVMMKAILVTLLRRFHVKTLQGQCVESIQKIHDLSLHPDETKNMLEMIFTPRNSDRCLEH
Chain of Estrogen receptor (Homo sapiens) (P03372 whole entry, looked up): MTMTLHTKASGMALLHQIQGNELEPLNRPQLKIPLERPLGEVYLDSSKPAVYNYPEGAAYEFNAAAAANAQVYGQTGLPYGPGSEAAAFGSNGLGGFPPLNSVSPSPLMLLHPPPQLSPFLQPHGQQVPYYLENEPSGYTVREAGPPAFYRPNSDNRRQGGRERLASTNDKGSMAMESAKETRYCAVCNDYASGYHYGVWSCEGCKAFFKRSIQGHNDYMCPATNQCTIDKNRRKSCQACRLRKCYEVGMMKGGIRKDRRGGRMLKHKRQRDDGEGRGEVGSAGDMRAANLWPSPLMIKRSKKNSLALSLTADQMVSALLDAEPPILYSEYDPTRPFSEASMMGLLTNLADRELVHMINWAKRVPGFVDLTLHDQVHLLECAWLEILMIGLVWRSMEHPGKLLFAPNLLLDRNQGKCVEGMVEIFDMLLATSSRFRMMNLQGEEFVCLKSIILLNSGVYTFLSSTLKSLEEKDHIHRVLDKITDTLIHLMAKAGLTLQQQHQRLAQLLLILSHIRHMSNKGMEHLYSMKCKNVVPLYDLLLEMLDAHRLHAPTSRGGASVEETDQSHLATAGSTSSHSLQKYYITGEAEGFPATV
Chain of Aryl hydrocarbon receptor (Homo sapiens) (P35869 whole entry, looked up): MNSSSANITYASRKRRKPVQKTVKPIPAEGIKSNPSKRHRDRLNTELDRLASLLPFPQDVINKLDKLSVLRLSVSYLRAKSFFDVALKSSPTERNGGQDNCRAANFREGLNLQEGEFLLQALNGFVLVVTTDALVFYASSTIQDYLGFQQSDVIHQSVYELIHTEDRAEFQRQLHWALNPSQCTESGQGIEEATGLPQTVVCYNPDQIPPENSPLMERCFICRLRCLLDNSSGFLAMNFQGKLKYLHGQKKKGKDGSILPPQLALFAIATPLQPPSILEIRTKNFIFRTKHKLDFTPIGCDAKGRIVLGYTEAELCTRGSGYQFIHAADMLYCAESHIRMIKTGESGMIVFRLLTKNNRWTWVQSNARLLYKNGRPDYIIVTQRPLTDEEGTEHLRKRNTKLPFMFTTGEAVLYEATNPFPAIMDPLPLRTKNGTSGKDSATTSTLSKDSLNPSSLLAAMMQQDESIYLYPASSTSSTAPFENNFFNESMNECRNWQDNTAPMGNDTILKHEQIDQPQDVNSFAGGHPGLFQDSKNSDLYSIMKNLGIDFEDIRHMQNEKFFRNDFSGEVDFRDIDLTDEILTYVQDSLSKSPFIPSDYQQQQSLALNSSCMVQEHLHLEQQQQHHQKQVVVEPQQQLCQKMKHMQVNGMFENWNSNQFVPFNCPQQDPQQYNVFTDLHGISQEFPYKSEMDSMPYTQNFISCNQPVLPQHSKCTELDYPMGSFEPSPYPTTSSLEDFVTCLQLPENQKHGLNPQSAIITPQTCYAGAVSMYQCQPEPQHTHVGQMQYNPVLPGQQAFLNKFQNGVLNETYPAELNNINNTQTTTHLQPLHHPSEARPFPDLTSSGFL

CC(C)(N=C=O)c1cccc(C(C)(C)N=C=O)c1
not listed: [15] | [16] | [17] | [18] | [19]
inactive: all other assays above

CC1(C)O[C@@H]2C[C@H]3[C@@H]4C[C@H](F)C5=CC(=O)CC[C@]5(C)[C@H]4[C@@H](O)C[C@]3(C)[C@]2(C(=O)CO)O1
not listed: [9] | [12] | [17] | [18] | [19]
inactive: all other assays above

O=C1CCCCC1
not listed: [4] | [9] | [16]
inactive: all other assays above

NC(=O)NNc1ccccc1
not listed: [8] | [9] | [12] | [15] | [17] | [18] | [19]
inactive: all other assays above

NS(=O)(=O)c1cc2c(cc1Cl)NC=NS2(=O)=O
not listed: [4] | [9] | [16]
inactive: all other assays above

c1ccc2[nH]cnc2c1
not listed: [15] | [17] | [18] | [19]
inactive: all other assays above

NCCNCCNCCNCCN
not listed: [9] | [11] | [15] | [16] | [17] | [18] | [19]
inactive: all other assays above

Oc1ccc2ccccc2c1N=Nc1ccccc1
inactive and 54.5 µM (active): [1]
inactive and 34.4 µM (active): [5]
active: [15] 19.3 µM and 30.6 µM | [6] 30.6 µM and 24.3 µM
not listed: [7] | [9] | [11] | [16] | [19]
inactive: all other assays above

O=C(O)c1cc(-c2ccccc2)nc2ccccc12
active: [16] 58.4 µM
not listed: [8] | [9] | [15] | [17] | [18] | [19]
inactive: all other assays above

CC(=O)CCc1ccccc1
not listed: [9] | [15] | [16] | [17] | [18] | [19]
inactive: all other assays above

ClC1=C(Cl)C(Cl)(Cl)C(Cl)=C1Cl
inactive and 48.6 µM (active): Aromatase (Homo sapiens)
active: [2] 54.5 µM | [10] 2.2 µM and 3.09 µM | [12] 13.8 µM and 12.2 µM
not listed: [4] | [8] | [9] | [11] | [14]
inactive: all other assays above

CC(C)NCC(O)COc1cccc2ccccc12 (stereo not drawn)
active: [1] 30.6 µM | [2] 61.8 µM and 54.5 µM
not listed: [8] | [9] | [11] | [15] | [17] | [18] | [19]
inactive: all other assays above

COC(=O)Nc1nc2ccc(Sc3ccccc3)cc2[nH]1
active: [1] 0.202 µM | [2] 202 nM and 217 nM | [16] 1.8 µM and 9.69 µM
not listed: [9] | [11] | [14] | [15] | [17] | [18] | [19]
inactive: all other assays above

C=C(C#N)C(=O)OCC
not listed: [9] | [15] | [16] | [17] | [18] | [19]
inactive: all other assays above

CCc1ccc(O)cc1
not listed: [15] | [17] | [18] | [19]
inactive: all other assays above

CN(CCOc1ccc(CC2SC(=O)NC2=O)cc1)c1ccccn1 (stereo not drawn)
21.6 µM (active) and inactive: [11]
active: [2] 54.2 µM
not listed: Aromatase (Homo sapiens) | [6] | [8] | [9] | [12] | [16]
inactive: all other assays above

C[C@@H](O)[C@H]1C(=O)N2C(C(=O)O)=C(S[C@@H]3CN[C@H](C(=O)N(C)C)C3)[C@H](C)[C@H]12
not listed: [9] | [15] | [16] | [17] | [18] | [19]
inactive: all other assays above

CN(C)c1cccc(O)c1
active: [16] 15.6 µM and 30.6 µM | [11] 55.3 µM
not listed: [9] | [15] | [17] | [18] | [19]
inactive: all other assays above
